SMILES strings stand for the structures. The panel holds about 83,000 compounds, 20% with a hit somewhere; the sample as a whole holds those more often.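 Assay: single dose, 48 h. Readout: percent growth (0 = no net growth; negative = cell death). Active: <10.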 The source made the active and inactive calls.

This assay relates to NCI-H322M lung. Briefly: NCI-60 one-dose screen, 48 h (100 = growth as untreated, 0 = no growth, -100 = all killed). The following applies: 10 µM unless noted.
Regarding `O=S(=O)(Nc1ccc(-n2cnc3cc(-c4ccc(O)cc4)ccc32)cc1)c1ccccc1`, the growth was 93% (inactive).

In the case of `O=S(=O)(NCCNc1nccc(-c2c(-c3cccc(O)c3)nc3occn23)n1)c1ccc(Cl)cc1`, the growth is 112% (inactive).

As to `COc1cc(C2=NN(C(C)=O)C(c3cc(OC)c(OC)c(OC)c3)C2)ccc1O` (stereo not given), the growth was 35.2% (inactive).

For the molecule `N/C(=N\C(N)=N\c1nc2ccccc2s1)c1cccc(Cl)c1`, the growth is 97.7% (inactive).

Consider `C=C(C)[C@@H]1CC[C@]2(C(=O)N3CCN(C)CC3)CC[C@]3(C)[C@H](CC[C@@H]4[C@@]5(C)CC[C@H](OCCC#N)C(C)(C)[C@@H]5CC[C@]43C)[C@@H]12`, for which the growth is 103% (inactive).

Consider `O=C(/C=C(O)/C=C/c1ccc(SC(F)(F)F)cc1)/C=C/c1ccc(SC(F)(F)F)cc1`, for which the growth was 102% (inactive).

With `COc1cc(/C(C)=C(\c2ccc(Cl)cc2)c2ccc(OCCN(C)C)cc2)ccc1F`, the growth is 69% (inactive).

Turning to `COc1cc2oc(-c3cccc(C(=O)Nc4ccc(Cl)cc4)c3)cc(=O)c2c(O)c1OC`, the growth was 58.4% (inactive).

Consider `COc1ccc2nc(-c3ccc(-c4noc(-c5cc(OC)c(OC)c(OC)c5)n4)cc3)[nH]c2c1`, for which the growth is 101% (inactive).

On to `COC1=CC(=O)c2ccccc2C1=O`, for which the growth is 94.9% (inactive).

Consider `CC(=O)Nc1cccc(-c2ccc3c(c2)NC(=O)/C3=C\c2ccc[nH]2)c1`, for which the growth was 40.9% (inactive).

In the case of `COc1c(Cl)c2c(c(OC)c1OC)-c1ccc(SC)c(=O)cc1[C@@H](NC(=O)OCC(F)(F)F)CC2`, the growth is 33.6% (inactive).

`COc1cc(/C=N/NC(=O)c2cnn3c2NC(c2ccccc2)C3)ccc1Oc1ccccc1` (stereo not given): the growth was 30.8% (inactive).

As for `COc1cc(C(=O)Nc2cc3c(cc2Oc2cc(C)cc(C)c2)C(=O)N(C)[C@@H](CC(=O)N(C)O)C(=O)N3)c(Br)c(OC)c1OC`, the growth was -32.5% (active).

`COc1cc2cc(CN3CCN(c4nccc(-c5ccc6ccccc6c5)n4)CC3)c(=O)[nH]c2cc1OC`: the growth is 98.4% (inactive).

With `N#C/C(=C\c1c(-c2ccccc2)[nH]c2ccccc12)C(=O)c1ccc(Cl)cc1`, the growth is 61.8% (inactive).

As to `NS(=O)(=O)c1ccc(CCn2c(SCC(=O)c3ccc(Cl)cc3)nc3ccccc3c2=O)cc1`, the growth was 96.3% (inactive).

As for `CC(C)(C)c1ccc(NS(=O)(=O)c2ccc3nc(NC(=O)c4cnccn4)[nH]c3c2)cc1`, the growth is 41.9% (inactive).

Regarding `CCCCCN1C=C/C(=C\C(=O)N(C)c2ccc(OC(F)(F)F)cc2)c2ccccc21`, the growth is 99.6% (inactive).

As to `CCc1c2c(nc3ccc(OCc4ccc(B(O)O)cc4)cc13)-c1cc3c(c(=O)n1C2)COC(=O)[C@]3(O)CC`, the growth is 15.7% (inactive).

On to `COc1cccc(C(=O)NNc2nc(Cl)nc(N3CCN(C(c4ccccc4)c4ccccc4)CC3)n2)c1`, for which the growth is 88.9% (inactive).

On to `COc1cccc(/C=N/NC(=O)c2cnn3c2NC(c2ccccc2)C3)c1Oc1ccccc1` (stereo not given), for which the growth is 102% (inactive).

For `COc1ccc(/C=C/C(=O)Nc2cc(/C=C\c3cc(OC)c(OC)c(OC)c3)cc(OC)c2OC)cc1OC`, the growth is 42.3% (inactive).

Consider `COc1cc2oc(-c3cccc(C(=O)Nc4ccc5c(c4)OCO5)c3)cc(=O)c2c(O)c1OC`, for which the growth is 81% (inactive).

Turning to `Nc1c(S(=O)(=O)O)cc2c3c(cccc13)C(=O)OC2=O`, the growth is 107% (inactive).

With `O=C1Nc2ccccc2/C1=C\c1c(-c2ccccc2)nc2ccccn12`, the growth was 70.1% (inactive).

For `COc1ccc(-c2[nH][nH]c(=O)c2-c2nc3ccccc3s2)cc1`, the growth is 100% (inactive).

On to `Cc1ccc(-c2csc(NC(=O)CSc3nc(-c4ccccc4)cc(=O)[nH]3)n2)cc1`, for which the growth was 93.4% (inactive).

In the case of `Oc1cccc(CCc2ccc(Oc3cc(CCc4cccc(O)c4)cc(O)c3O)cc2)c1`, the growth was 81.8% (inactive).

Regarding `CCOc1cccc(-c2nc(N)nc(Nc3ccccc3SSc3ccccc3Nc3nc(N)nc(-c4cccc(OCC)c4)n3)n2)c1`, the growth is 85.1% (inactive).

Turning to `Nc1n[nH]c2cccc(C#Cc3cccc(C(=O)Nc4cccc(C(F)(F)F)c4)c3)c12`, the growth is 86.4% (inactive).

Turning to `O=C(Nc1ccc(Cl)cc1)c1cc(NCc2cc(O)ccc2O)ccc1O`, the growth is 94.9% (inactive).

As to `COc1cc(/C=C2\COc3ccc(-c4ccccc4)cc3C2=O)cc(OC)c1`, the growth was 85.9% (inactive).

For the molecule `Cc1c(C(=O)NCCC(=O)NO)sc2ncnc(Nc3ccc(NC(=O)Nc4cccc(C(F)(F)F)c4)cc3)c12`, the growth was 104% (inactive).

As for `Cc1cc(C)c(S(=O)(=O)Oc2ccccc2[N+](=O)[O-])c(C)c1`, the growth was 52.6% (inactive).
